# Sampled rows, rich in hits. Any-hit rate of the full collection: about 1.9%.
# Giardia killer: Small Molecules that selectively kill Giardia lamblia: qHTS. Giardia lamblia trophozoite viability. activity change, % at 7.66 µM, hits read low. 0.15% of 340,000 active. AID 540267, 2011; in the data active means activity change below about -80%; inconclusive means between about -30% and that limit;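 further: parasites exposed to compound for two days anaerobically before the ATP read; on the % scale 0 is the no-effect control and ±100 the full control effect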
#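 Anaerobic 48 hrs incubation at 37 deg C of 100 trophozoites/well with test compounds; ATPLite 1-Step luminescence, 15-30 min RT, reports cellular ATP as viability.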
# RXFP1 antagonist: qHTS Assay for Antagonists of the Relaxin Receptor RXFP1; Relaxin receptor 1 (Homo sapiens), Q9HBX9; HEK293-RXFP1, relaxin-stimulated cAMP HTRF, 30 min; hits give low values; activity change, negative = inhibition, % at 57.5 µM; 0.59% of 350,000 active; AID 1259400, 2018;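 active means activity change of -60% or lower, but not beyond a set lower limit; inconclusive means change between -60% and -40%, or beyond the set limit; inactive means change above -40%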; further: on the % scale 0 is the no-effect control and ±100 the full control effect
# Target sequence (Q9HBX9 whole entry, looked up): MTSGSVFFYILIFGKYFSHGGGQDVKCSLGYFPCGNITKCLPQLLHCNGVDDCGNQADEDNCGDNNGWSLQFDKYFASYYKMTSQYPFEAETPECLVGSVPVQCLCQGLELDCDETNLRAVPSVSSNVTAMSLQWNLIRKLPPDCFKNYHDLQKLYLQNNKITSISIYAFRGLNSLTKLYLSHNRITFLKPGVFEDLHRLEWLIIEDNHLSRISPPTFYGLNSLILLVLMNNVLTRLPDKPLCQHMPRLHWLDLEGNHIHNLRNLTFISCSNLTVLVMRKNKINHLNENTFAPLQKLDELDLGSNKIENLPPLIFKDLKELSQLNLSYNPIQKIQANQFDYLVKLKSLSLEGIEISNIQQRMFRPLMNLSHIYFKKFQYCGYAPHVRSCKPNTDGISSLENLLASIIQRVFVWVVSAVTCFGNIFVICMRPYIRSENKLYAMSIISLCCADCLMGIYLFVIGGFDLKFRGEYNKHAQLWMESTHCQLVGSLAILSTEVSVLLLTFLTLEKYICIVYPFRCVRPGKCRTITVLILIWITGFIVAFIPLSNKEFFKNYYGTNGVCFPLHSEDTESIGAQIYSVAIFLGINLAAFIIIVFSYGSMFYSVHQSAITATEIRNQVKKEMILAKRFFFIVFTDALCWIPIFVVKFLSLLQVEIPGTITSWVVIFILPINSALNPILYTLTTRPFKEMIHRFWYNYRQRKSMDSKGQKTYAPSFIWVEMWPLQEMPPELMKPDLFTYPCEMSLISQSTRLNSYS
# BRCA1 expr act: qHTS Assay to Identify Small Molecule Activators of BRCA1 Expression. MCF7-BRCA1-FFLuc reporter, luminescence, 48 h; response scale: scaled: vehicle 0%, 10 µM genistein 100%. Potency, µM (doses to about 46.1 µM), without a hit: at the top dose activation, hits mostly activators. 1.1% of 380,000 active; further: potency means the concentration at half of the fitted maximal effect; nearly all actives have a fitted effect of over 80% in size
#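 Compounds are tested at multiple concentrations on MCF7 BRCA1-luciferase reporter cells seeded at 2000 per well; after 48 h, a single luminescence end-point is taken and curves fitted to the normalized data.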
# RXFP1 agonist: qHTS Assay for Agonists of the Relaxin Receptor RXFP1 | Potency, µM (top dose mostly 57.5 µM), without a hit: at the top dose activation, most hits filed as activators | HEK293T-RXFP1 cAMP TR-FRET, 30 min; response scale: percent of porcine relaxin response, buffer zero | Relaxin receptor 1 (Homo sapiens), Q9HBX9 | 0.3% of 370,000 active; further: potency means the concentration at half of the fitted maximal effect; on the % scale 0 is the no-effect control and ±100 the full control effect; nearly all actives have a fitted effect of over 60% in size
#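 cAMP rise read by TR-FRET after 30 min, 37C compound exposure (up to 58 uM) in RXFP1-transfected HEK293 cells with Ro 20174 present. EC50 from Hill-equation fits, with 29 nM porcine relaxin as 100% and buffer as basal.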
# IL2 activator: qHTS of IL-2 Activators | 0.065% of 360,000 active | activation, % (series mostly up to about 46 µM) | IL-2 activation reporter assay, cell-based qHTS; stimulated with anti-CD3/CD4/CD28 beads; in transgenic mouse T cells; in the data active means activation above about 50%; inconclusive means mostly about 30% to 49%; further: 0% is about no effect
#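 Using fluorescent plate cytometry, EGFP and DsRed are detected in transgenic mouse T cells stimulated 18 h at 37 degrees C with antibody-coated beads after 60 min compound pretreatment.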
# NPSR antag: qHTS Assay for Antagonists of the Neuropeptide S Receptor: cAMP Signal Transduction. Q6W5P4. Potency, µM (top dose mostly 38.3 µM), for inactives: at the top dose activity change, negative = inhibition, hits mostly inhibitors. AID 1461, 2008. CHO-NPSR cells, cAMP TR-FRET, antagonist mode. 1% of 220,000 active; further: potency means the concentration at half of the fitted maximal effect; on the % scale 0 is the no-effect control and ±100 the full control effect; nearly all actives have a fitted effect of over 50% in size
# Active calls of the source: *; u = inconclusive; x = no result shown; [ ] = another dose, or the depositor's remark. Unless noted, the call rests on the fitted dose curve; in most records, active means well fitted curve in the direction sought with a large enough effect; inconclusive means small, poorly fitted or top-dose-only effect, or another doubt; inactive means no such curve, though single readings can be large; an effect the other way counts as inactive or inconclusive.
SMILES,Giardia killer,RXFP1 antagonist,BRCA1 expr act,RXFP1 agonist,IL2 activator,NPSR antag
O=C(CN1CCN(C(c2ccccc2)c2ccccc2)CC1)NCc1ccccc1,12.6,-74.2*,6.4%,-1.9%,0.1,u
Clc1ccccc1-c1cc2nc(NCCCn3ccnc3)ccn2n1,x,x,10µM*,x,-0.1,x
O=[N+]([O-])c1ccccc1OCCCn1cnc2ccccc21,-10.2,-11.7,2µM*,0.5%,0.6,-5.3%
COCc1cc(O)c(O)c(O)c1-c1c(COC)cc(O)c(O)c1O,x,x,-15.1%,x,x,x
O=C(Nc1ccc2c(c1)OCO2)c1cccc(F)c1,-21.8,-0.5,11.2µM*,1.5%,-1.1,-16.7%[46.1 µM]
O=C(C[n+]1cccc(Br)c1)c1ccc(O)c(O)c1,x,x,0.0%,x,x,x
O=C(C[N+]1(CCO)CCOCC1)c1ccc(F)c2ccccc12,x,x,-47.0%,x,x,x
O=C(Cn1nnc(-c2ccccc2F)n1)Nc1ccc2c(c1)OCCO2,-22.9,-6.6,8.91µM*,1.1%,-0.6,x
C/C(=N\OCc1ccc(C#N)cc1)c1ccc(S(=O)(=O)N(C)C)cc1,-2.5,-15.6,7.08µM*,-0.4%,-0.3,x
O=c1[nH]c2ccccc2c(=O)n1CCCl,x,10.9,x,x,x,x
Cc1c(C#N)c(NC(=O)COC(=O)c2cc(Cl)c3c(c2)OCCCO3)n(Cc2ccco2)c1C,x,x,11.6%,x,x,x
O=C(Nc1ccc(NC(=O)c2ccco2)cc1)c1ccco1,4.6,-0.5,10µM*,-2.8%,6.4,x
CC1CCCCN1C(=O)COC(=O)C1CCN(S(=O)(=O)c2ccc(Cl)c(C(F)(F)F)c2)CC1 (stereo not given),16.0,-65.0*,12.0%,0.6%,-0.4,x
COc1ccc(CNCCC(c2ccc3c(c2)OCO3)c2ccccc2OC)cc1 (stereo not given),x,-72.2*,x,-0.2%,x,x
Nc1ccn([C@@H]2O[C@H](CO)[C@@H](O)C2(F)F)c(=O)n1,x,-7.9,x,x,x,x
Cc1ccc(-n2nnnc2CNC(=O)c2ccc([N+](=O)[O-])o2)cc1C,u,2.9,-81.7%,1.7%,2.0,x
CCCCNC(=O)CCCn1c(=S)[nH]c2cc3c(cc2c1=O)OCO3,2.9,u,-9.8%,10.0%,-0.7,2.6%[46.1 µM]
O=C(c1cccc2ccccc12)N1CCN(S(=O)(=O)c2ccccc2)CC1,3.2,x,11.5%,x,x,x
O=C(NNC(=O)c1ccccc1F)c1ccc(-c2ccc(Cl)cc2)o1,-28.1,-87.5*,-0.5%,0.0%,-0.2,x
CCN(CC)C(=O)c1sc(NC(=O)c2ccc3c(c2)OCO3)c(C(N)=O)c1C,18.7,3.8,11.2µM*,-0.6%,-0.7,x
COc1ccc(S(=O)(=O)c2c(O)c3ccc(C(=O)NCc4ccccc4)cc3[nH]c2=O)cc1,x,3.0,x,0.2%,x,x
CC(C)CCn1c(=O)c2sccc2n2c(CCCC(=O)Nc3ccc(C(C)C)cc3)nnc12,x,-8.9,x,-1.5%,x,x
CC1CCCN(C(=O)CNC(=O)c2cccs2)C1 (stereo not given),-10.7,0.6,10µM*,0.1%,-0.4,x
COc1cc(C)c(C)cc1S(=O)(=O)Nc1cccc(-c2ccc(N3CCOCC3)nn2)c1,x,-5.6,x,-0.1%,x,x
O=C(Nc1ccc(F)c(F)c1)c1cnn2c1NC(=C1CC1)C=C2C(F)F,x,x,3.0%,x,x,x
COc1cc(/C=N/N=C2/NC(=O)C(CC(=O)O)S2)ccc1OCc1cccc(Cl)c1 (stereo not given),7.3,-4.9,11.2µM*,-2.5%,0.5,5.4%
CC(Sc1nnc2ccccn12)C(=O)Nc1ncc(Cl)cc1Cl (stereo not given),15.8,-2.8,80.1%,0.0%,-1.4,4.3%[46.1 µM]
CC(=O)c1sc(NC(=O)C(C)C)nc1C,0.5,7.5,0.0%,8.91µM*,-1.5,29.2%[46.1 µM]
Cn1c(COc2ccccc2Br)nc2ccccc21,10.9,0.1,6.31µM*,-0.9%,1.1,x
Oc1ccc2ccccc2c1C=NCc1ccccc1,2.9,-9.4,-28.7%,-1.7%,-2.8,-12.8%[7.67 µM]

# Source: PubChem BioAssay (National Center for Advancing Translational Sciences (NCATS))
